Bioassay records: PubChem, National Center for Advancing Translational Sciences (NCATS)
This is a sample that favours compounds with a hit; in the whole collection about 7.5% have one here.
TSHR antag – Antagonists of the Thyroid Stimulating Hormone Receptor: HTS campaign; Thyrotropin receptor (Homo sapiens), P16473; TSHR-expressing cells, TSH-stimulated cAMP HTRF, 2 h; hits give low values; activity change, negative = inhibition, % at 11.5 µM; 0.2% of 330,000 active;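 active = activity change below a set negative limit, meaning inhibition stronger than a set level, cut at about -70% in these data; inconclusive = activity change between two set negative limits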
Target sequence (P16473 whole entry, looked up): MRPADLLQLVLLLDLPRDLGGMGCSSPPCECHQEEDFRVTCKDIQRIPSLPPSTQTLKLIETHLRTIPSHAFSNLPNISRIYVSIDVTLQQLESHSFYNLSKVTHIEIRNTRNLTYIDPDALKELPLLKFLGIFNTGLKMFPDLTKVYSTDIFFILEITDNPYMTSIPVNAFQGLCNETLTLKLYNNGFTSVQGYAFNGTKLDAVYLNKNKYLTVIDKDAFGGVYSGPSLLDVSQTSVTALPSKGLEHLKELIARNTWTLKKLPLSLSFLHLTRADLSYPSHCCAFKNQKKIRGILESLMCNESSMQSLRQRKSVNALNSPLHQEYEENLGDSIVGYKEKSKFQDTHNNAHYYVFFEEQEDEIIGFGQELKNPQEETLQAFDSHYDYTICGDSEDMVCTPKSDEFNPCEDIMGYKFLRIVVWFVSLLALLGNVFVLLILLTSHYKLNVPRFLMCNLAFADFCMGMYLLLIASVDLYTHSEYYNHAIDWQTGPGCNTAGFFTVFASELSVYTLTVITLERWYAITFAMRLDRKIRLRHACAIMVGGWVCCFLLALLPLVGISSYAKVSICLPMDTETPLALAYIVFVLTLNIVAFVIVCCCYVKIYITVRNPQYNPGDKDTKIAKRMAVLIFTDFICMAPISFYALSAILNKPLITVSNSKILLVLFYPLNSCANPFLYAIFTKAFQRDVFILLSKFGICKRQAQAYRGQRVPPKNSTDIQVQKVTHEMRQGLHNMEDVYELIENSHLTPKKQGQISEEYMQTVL
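TSHR-expressing cells, 200/well, pre-treated with compound, then stimulated with EC80 TSH (4nM final) for 2 hours at 37 deg C. cAMP measured by competitive HTRF: anti-cAMP cryptate antibody in lysis buffer plus cAMP-d2, read after 30 minutes at room temperature.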
B2AR arrestin – qHTS assay of beta-arrestin-biased ligands of beta2-adrenergic receptor; beta-arrestin recruitment to beta2AR, cell-based reporter; Beta-2 adrenergic receptor (Homo sapiens), P07550; 0.02% of 330,000 active; AID 492947, 2010; Potency, µM (doses to about 46.1 µM), inactives show at the highest dose activation, usual class: activators;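 also: potency is read from the fitted curve at half-maximal effect; 0% = DMSO controls and full agonism = EC100 isoproterenol or metaproterenol; nearly all actives have a fitted effect of over 65% in size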
Gal4-VP16 FLuc – VP16 counterscreen qHTS for inhibitors of ROR gamma transcriptional activity; Drosophila S2 Gal4-VP16 UAS-luciferase, luminescence, 20 h; Potency, µM (highest dose often 53.6 µM), for inactives: at the top dose activity, negative = inhibition, most hits filed as inhibitors; 3.5% of 310,000 active;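 also: Gal4-VP16 expression switched on by copper sulfate through the metallothionein promoter; potency is read from the fitted curve at half-maximal effect; nearly all actives have a fitted effect of over 50% in size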
ELG1 repair inh – qHTS screen for small molecules that inhibit ELG1-dependent DNA repair in human embryonic kidney (HEK293T) cells expressing luciferase-tagged ELG1 | HEK293T ELG1-luciferase reporter, luminescence, 16 h; DNA damage induced by 5-fluorouridine | Potency, µM (doses to about 46.1 µM), without a hit: at the highest dose activity change, negative = inhibition, hits mostly inhibitors | 2.3% of 330,000 active; also: potency is read from the fitted curve at half-maximal effect; nearly all actives have a fitted effect of over 55% in size
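Overnight (16 hr) co-exposure of 2,000 cells/well to 5-fluorouridine and compound at 37 °C preceded detection. Luciferase was quantified via ONE-Glo luminescence; loss of signal denotes inhibition.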
RORg inh – qHTS for inhibitors of ROR gamma transcriptional activity | Nuclear receptor ROR-gamma (Mus musculus), P51450 | Drosophila S2 Gal4-RORgamma UAS-luciferase reporter, 20 h | Potency, µM (doses to about 53.6 µM), without a hit: top-dose activity change, negative = inhibition, actives largely listed as inhibitors | 5.4% of 310,000 active | AID 2551, 2010; also: potency is read from the fitted curve at half-maximal effect; nearly all actives have a fitted effect of over 60% in size
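Compounds are pin-transferred onto Drosophila Schneider cells expressing a copper-inducible Gal4–ROR gamma transactivation domain fusion. After 1 hr, copper sulfate is added to 700 uM final; luciferase is read 20 hr later.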
* = called active by the depositor; ? = inconclusive; nt = no result given; [ ] = dose if it differs, or a comment. Unless noted, calls follow the shape of the dose curve; as a rule, active = well fitted curve in the direction sought with a large enough effect; inconclusive = small, poorly fitted or top-dose-only effect, or another doubt; inactive = no such curve, though single readings can be large; an effect the other way counts as inactive or inconclusive. Unless noted, % is scaled to controls: 0 for no effect and ±100 for the full control effect.

SMILES	TSHR antag	B2AR arrestin	Gal4-VP16 FLuc	ELG1 repair inh	RORg inh
CC(C)(C)C#CCn1c(/C=[N+](\[O-])C2CCCCC2)nc2ccccc21	1	-1%	-13%	-7%	10µM*
COc1cc(/C=C2\COC/C(=C\c3cc(OC)c(OC)c(OC)c3)C2=O)cc(OC)c1OC	-24	?	5µM*	?	3.2µM*
Cc1cc(C(=O)Cn2nc(C(=O)O)c3ccccc3c2=O)c(C)n1-c1ccccc1	21	-1%	?	?	?
Cc1cccc(C)c1N1C(=O)CC(N2CCSCC2)C1=O (stereo not given)	10	-1%	5%	16%	3%
O=C(N/N=C/c1ccc(O)cc1)c1cc(-c2ccccc2)nc2ccccc12	-7	-1%	28%	-3%	-21%
COc1ccc(NC(=S)NCCc2ccccc2)c(OC)c1	3	0%	18µM*	-4%	11µM*
O=C1c2cccc3cccc(c23)C(=O)N1CCN1CCN(C(=S)Nc2ccc(F)cc2)CC1	3	-2%	-2%	1%	-33%
O=S(=O)(Nc1nc2ccccc2nc1N1CCc2ccccc2C1)c1ccc(Br)cc1	-13	0%	?	?	7.9µM*
C[N+]1(C)C[C@@H](O)C[C@@H]1C(=O)[O-]	nt	nt	-10%[17 µM]	nt	-12%[16.9 µM]
NS(=O)(=O)c1cccc(NC(=O)COC(=O)C2CCCCC2)c1	-3	0%	-3%	4%	-18%
CCN(CC)C(=O)CSc1nc2c(sc(=S)n2-c2ccccc2)c(=O)n1Cc1ccco1	-11	0%	-1%	23µM*	?
CN(CC(=O)Nc1ccc(F)cc1)C(=O)c1ccccc1Sc1ccccc1C#N	-3	0%	nt	?	nt
COc1ccc(Nc2nc(NCc3ccco3)nc(N/N=C/c3ccccc3)n2)cc1	40	0%	-18%	2.6µM*	10%
Cc1cccc(OCC(=O)NCC(=O)N/N=C/c2cc(Br)cc(Br)c2O)c1	2	-1%	6.3µM*	?	2µM*
COc1ccc(-c2c(C)nc3c(-c4ccccn4)cnn3c2N)cc1	-10	5%	10µM*	?	5µM*
Fc1ccc(N/N=C/c2ccc(N3CCOCC3)cc2)c(F)c1	-6	0%	19%	?	18%
CCc1cc(C(=O)NNC(=S)NCc2ccccc2)cs1	-1	-1%	-16%	18%	14µM*
O=C(/C=C/c1ccc(Br)cc1)NC1CCCCCC1	-18	0%	-17%	?	-6%
CSCC[C@H](NC(=O)Nc1ccc(OC(F)(F)F)cc1)C(=O)O	0	1%	-9%	7%	-2%
CC1CCCN(c2ccc(C(=O)NCc3ccc4c(c3)OCO4)cc2[N+](=O)[O-])C1 (stereo not given)	-21	-1%	-2%	-9%	32%
CC(=O)c1ccc(S(=O)(=O)N2CCN(C(=O)CN3C(=O)NC4(CCCC4)C3=O)CC2)cc1	nt	0%	nt	-3%	nt
C/C(N)=C(/C#N)C(=O)CSc1nc2cc(Cl)ccc2c(=O)n1Cc1ccco1	-7	0%	14%	-14%	-20%
COc1ccccc1Cn1c(C(C)C)nc2ccccc21	-10	0%	-15%	?	7.9µM*
Fc1ccc(-c2csc(=S)[nH]2)cc1	-13	-1%	2%	?	-43%
CCc1ccc(/C=N/NC(=O)c2cc(-c3ccncc3)nc3ccccc23)s1	14	0%	5.6µM*	?	2µM*
SMILES	TSHR antag	B2AR arrestin	Gal4-VP16 FLuc	ELG1 repair inh	RORg inh
Cc1ccc(C(=O)N2CCCCC2)cc1NC1=C(Cl)C(=O)N(Cc2ccccc2)C1=O	-14	0%	nt	18µM*	nt
O=C(C1CCCCC1)N1CCN(c2nc(-c3ccc(F)cc3)cs2)CC1	-18	0%	-18%	21µM*	-21%
O=C(NCCN1C(=O)S/C(=C\c2ccccc2)C1=O)c1cc(S(=O)(=O)N2CCOCC2)c(Cl)cc1Cl	-4	-1%	-6%	15µM*	14%
COc1ccc(N2CCN(C(=O)CCS(=O)(=O)c3ccc4c(c3)NC(=O)CO4)CC2)cc1	-11	0%	-1%	0%	1%
Cc1cc(/C=C2\NC(=S)N(C)C2=O)ccc1N1CCCC1	-14	0%	?	2%	3.5µM*
Cc1ccc(/C=N/N=C/c2ccc(C)s2)s1	-2	0%	-24%	?	7.9µM*
CCOC(=O)CCNC(=O)N1CCCC(C(=O)c2cc(C)c(OC)c(C)c2)C1 (stereo not given)	-5	-1%	15%	-16%	10%
Cc1cccc2sc(NNC(=O)c3cc(=O)c4ccccc4o3)nc12	-9	-1%	?	?	4µM*
COc1ccc(C2NC(=O)NC3=C2CCc2ccccc23)cc1 (stereo not given)	-9	3%	0%	-20%	6%
Cc1ccc(-c2cn3cccnc3n2)cc1NC(=O)c1c(-c2ccccc2Cl)noc1C	3	-1%	4%	?	-2%
CCCCOC(=O)c1ccc(NC(=S)NC(=O)c2c(Cl)cnn2CC)cc1	2	4%	18µM*	4%	7.1µM*
O=C(/C=N/O)NCCCCNC(=O)/C=N/O	nt	nt	-8%[10 µM]	nt	-13%[10 µM]
CCCCC(=O)NC(=S)Nc1cccc(Cl)c1N1CCCCC1	-16	-1%	5µM*	?	1.6µM*
CC(C)Cn1c(N)c(C(=O)COC(=O)c2cc(C3CC3)nc3ccccc23)c(=O)n(C)c1=O	-3	4%	?	23µM*	?
O=C(CSc1nnc2ccccn12)Nc1ccc(S(=O)(=O)N2CCOCC2)cc1	10	0%	-11%	3%	-16%
CC[C@H](NC(=O)[C@H](CCCN=C(N)N)NC(=O)[C@H](Cc1c[nH]c2ccccc12)NC(=O)[C@@H](N)CS)C(=O)N[C@@H](CCCN=C(N)N)C(=O)N[C@@H](Cc1ccc(O)cc1)C(N)=O	nt	nt	-13%	nt	12%
O=[N+]([O-])c1cc(/C=N/Nc2nc(N3CCCCC3)nc(N3CCCCC3)n2)ccc1O	4	0%	-9%	11%	-9%
CCOC(=O)N1CCC(NC(=O)c2cc3c(C)nc4ccccc4c3o2)CC1	-16	-1%	-5%	13µM*	-1%
CCOC(=O)NCc1ccc2c(c1)cc(C)n2C	6	0%	9%	24%	24%
C[C@@H](O)C#C[Si](C)(C)c1ccccc1	nt	nt	2%	nt	-13%
COc1ccc(NC(=S)NCCCc2ccccc2)cc1	5	0%	13µM*	1%	3.5µM*
COc1cccc(C(=O)OCC(=O)Nc2nnc(-c3ccccc3)o2)c1	10	0%	nt	2%	nt
CC(C)c1ccc(OCC(=O)NC2=NCCS2)cc1	-3	0%	-22%[10 µM]	?	14µM*
CC1CN(C2=NC(=O)/C(=C3/C(=O)N(Cc4ccc(F)cc4)c4ccccc43)S2)CC(C)O1 (stereo not given)	-1	-1%	0%	12µM*	23%
